# Screening data (PubChem)
# HEK293 tox – cytotoxicity in counter-screen for GLP-1R inverse agonists. HEK293 cAMP-luciferase reporter cells, luminescence, 24 h. Potency, µM (titrated, usually from 38.3 µM), most hits filed as inhibitors. 410,000 tested, 0.13% active. AID 624418;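 also: loss of luciferase light is scored as toxicity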
#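 1536-well qHTS counterscreen of the MLSMR; 200 cells/uL, 12 h pre-incubation, 23 nL cpd, 24 h at 37 deg C 5% CO2, luciferase detection reagent, 12 min RT, luminescence. Inhibition = undesired.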
# GLP-1R agonist – GLP-1 receptor (human) agonism. HEK293 GLP-1R CRE-luciferase, luminescence, 4-6 h; cells express a hypersensitive GLP-1R form. Potency, µM (highest dose often 45.6 µM), usual class: activators. P43220. AID 624172. 380,000 tested, 0.007% active
# Target sequence (P43220 whole entry, looked up): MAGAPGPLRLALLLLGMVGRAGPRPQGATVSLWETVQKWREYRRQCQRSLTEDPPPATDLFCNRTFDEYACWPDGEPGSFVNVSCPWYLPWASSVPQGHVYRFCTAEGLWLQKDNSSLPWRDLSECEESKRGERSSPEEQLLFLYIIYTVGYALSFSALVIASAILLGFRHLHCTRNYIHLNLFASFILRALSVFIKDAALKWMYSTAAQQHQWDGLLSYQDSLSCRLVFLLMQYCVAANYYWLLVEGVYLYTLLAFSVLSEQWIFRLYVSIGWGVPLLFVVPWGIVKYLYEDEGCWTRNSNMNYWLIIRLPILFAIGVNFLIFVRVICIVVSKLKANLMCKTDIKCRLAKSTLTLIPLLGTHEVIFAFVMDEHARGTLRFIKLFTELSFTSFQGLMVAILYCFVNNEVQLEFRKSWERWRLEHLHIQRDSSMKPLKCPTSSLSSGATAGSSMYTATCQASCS
# BRCA1 expr act – increases BRCA1 expression; MCF7-BRCA1-FFLuc reporter, luminescence, 48 h; response scale: scaled: vehicle 0%, 10 µM genistein 100%; 380,000 tested, 1.1% active; Potency, µM (titrated, usually from 46.1 µM), hits mostly activators; also: nearly all actives have a fitted effect of over 80% in size
#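 Cells: MCF7-BRCA1-FFLuc, 2000/well. Exposure: 48 h, 37 °C, 5% CO2. Read: luminescence, 15 min post-substrate. Controls: genistein 10 microM (maximal activation), DMSO (neutral).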
# GLP1R inv ag – GLP-1 receptor (human) inverse agonism. Potency, µM (doses to about 38.3 µM), actives largely listed as inhibitors. 410,000 tested, 1.6% active. AID 624417. HEK293 GLP-1R CRE-luciferase, luminescence, 24 h; GLP-1R form is constitutively active; also: nearly all actives have a fitted effect of over 55% in size
#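 Using stably transfected HEK293 (constitutively active GLP-1R, cAMP-luciferase reporter), compounds were incubated 24 hr and luciferase measured by luminescence.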
# Mito fusion act – inhibitors of mitochondrial division or activators of mitochondrial fusion. Potency, µM (highest dose often 46.1 µM), usual class: activators. 320,000 tested, 0.23% active. S. cerevisiae fusion-defective mutant growth rescue, CellTiterGlo 48 h; also: nearly all actives have a fitted effect of over 45% in size
#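 Compounds are tested for their ability to restore growth of mitochondrial fusion-defective yeast strains at non-permissive 37C in YPEG medium over 48 hours. Viability is quantified by luciferase luminescence.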
# Numbers stand for hits; 0 = inactive; ? = inconclusive; - = no result given; [ ] = dose if it differs, or a comment. Most compounds without a hit are left out; they make up all but 2.8% or so of the library. Calls follow the shape of the dose curve; as a rule, active = well fitted curve in the direction sought with a large enough effect; inconclusive = small, poorly fitted or top-dose-only effect, or another doubt; inactive = no such curve, though single readings can be large; an effect the other way counts as inactive or inconclusive.
SMILES,HEK293 tox,GLP-1R agonist,BRCA1 expr act,GLP1R inv ag,Mito fusion act
COc1cccc(-n2cc(CN(C)C(=O)C3CCC(=O)N(C4CC4)C3)cn2)c1 (centres undefined),0,0,0,0,-
CCOC(=O)c1c(C)[nH]c(C)c1S(=O)(=O)N1CCCC(C(=O)Nc2cc(C)ccc2C)C1 (centres undefined),0,-,0,0,-
Cc1ccc(NC(=O)C2CC(=O)N(c3ccc4c5c(cccc35)CC4)C2)cc1 (centres undefined),0,0,0,10µM,0
COc1ccccc1NC(=O)Nc1ccc(N2CCOCC2)cc1,0,0,7.1µM,0,0
C=CCc1ccc(OCC(O)CN2CCc3ccccc3C2)c(OC)c1 (centres undefined),0,0,0,?,0
O=C1C2C(c3ccccc3)CC=CC2[C@H](c2cccc([N+](=O)[O-])c2)N1Cc1ccccc1 (some centres undefined),0,0,0,10µM,0
Cc1cc(C)cc(NC(=S)N(Cc2ccc(Cl)cc2)Cc2ccc(C(=O)O)cc2)c1,0,0,0,?,0
COc1ccc(C)cc1NS(=O)(=O)c1ccc(NC(=O)CN(c2cc([N+](=O)[O-])ccc2C)S(C)(=O)=O)cc1,0,0,0,1.8µM,0
Clc1ccc(-c2nnc(N3CCOCC3)o2)cc1,0,0,3.98µM,0,0
COc1ccc(-n2nc(C(=O)NCC(=O)N3CCN(c4ccccc4F)CC3)c3ccccc3c2=O)cc1OC,0,0,8.9µM,0,0
COC(=O)[C@@]12CCCCN1[C@H](c1ccc(-c3ccc(F)cc3)c(OC)c1)[C@@H]1C(=O)N(C)C(=O)[C@@H]12,0,0,0,10µM,?
Cn1cc([N+](=O)[O-])c(C(=O)Nc2sc3c(c2C#N)CCC3)n1,?,0,0,0,11µM
CCN(c1ccccc1)S(=O)(=O)c1cccc(C(=O)NCC(c2ccco2)N2CCCCC2)c1 (centres undefined),0,0,0,?,-
c1ccc(CNc2ncnc3scc(-c4cccs4)c23)nc1,0,0,0,0,0
COc1cccc(OCc2nnc(SCC(=O)NNC(=O)C3CCCCC3)n2C)c1,0,0,0,0,0
COc1cccc(/C=N/NC(=O)C(C)n2nc(C)c([N+](=O)[O-])c2C)c1O (centres undefined),?,0,0,1.78µM,0
COc1ccc(C(=O)/C=C/c2cn(CC(O)CN3CCc4ccccc43)c3ccccc23)cc1OC (centres undefined),0,-,-,10µM,-
Cc1nn(Cc2cccc(C(=O)NC3CCCCC3)c2)c(C)c1Cl,0,0,0,10µM,0
O=C(NCCN1CCOCC1)c1cccnc1SCc1ccccc1Cl,0,0,0,0,0
COc1cc(N)c(Cl)cc1C(=O)OCCN1CCCCC1,-,-,-,-,0
COc1ccccc1OCCNC(=O)c1cc(C2CC2)nc2c1cnn2C(C)C,0,0,0,0,0
Cc1cccc(N/C=C/c2onc(C)c2[N+](=O)[O-])c1,0,0,2.5µM,0,0
COc1ccccc1NC(=O)C(C)N(C)CCOc1ccccc1 (centres undefined),0,0,0,11µM,0
CC(C)Nc1ccc(Nc2ccnc3cc4ccccc4cc23)cc1,4.5µM,0,0,3.2µM,0
Cc1[nH]nc2c1C(C1CC=CCC1)C(C#N)=C(N)O2 (centres undefined),0,0,0,0,0
SMILES,HEK293 tox,GLP-1R agonist,BRCA1 expr act,GLP1R inv ag,Mito fusion act
CCn1cc(CN2CCN(Cc3ccccc3)C(CCO)C2)c2ccccc21 (centres undefined),0,0,0,10µM,0
Cc1cccc(N2C(=O)CSC23C(=O)N(CC(=O)NCCc2ccccc2)c2ccccc23)c1 (centres undefined),0,0,0,0,-
O=C(NCCSc1ccccc1)c1cccnc1,0,0,14µM,0,0
CCOC(=O)Cc1csc(NC(=O)c2cnc3sc(C)cn3c2=O)n1,0,0,11.2µM,0,0
CC1CCN(CCc2nc3cc(NC(=O)Nc4ccccc4)ccc3n2C)CC1,0,0,14.1µM,0,0
CC(=O)c1c(C)oc2c1cc(NS(=O)(=O)c1ccc(C(C)(C)C)cc1)c1ccccc12,0,-,-,11.2µM,-
C=CC(COCc1ccccc1)N([C@@H](Cc1ccccc1)C(=O)OC)S(=O)(=O)c1ccccc1Br (some centres undefined),0,0,0,3.5µM,-
O=C(Nc1ccncc1)C1CCCN(S(=O)(=O)c2cccc3cccnc23)C1 (centres undefined),0,0,0,1.8µM,0
Cc1cccc(CSc2nnc(CCCCCNC(=O)OC(C)(C)C)o2)c1,0,0,0,7.1µM,0
COc1ccc(-c2ccc(C(=O)Nc3ccc(NC(C)=O)cc3)c3occc23)c(C)c1,0,0,0,?,-
O=C(Cn1cc(SCc2ccccc2Cl)c2ccccc21)N1CCOCC1,0,0,11µM,?,0
Cc1cc(C)n(-c2nc(NCC(C)O)c3c4c(sc3n2)CCCC4)n1 (centres undefined),0,0,0,2.82µM,0
CCc1ccc(CNC(=O)c2sc3nc[nH]c(=O)c3c2C)cc1,0,-,-,0,-
Cc1ccc(NC(=O)CS(=O)(=O)c2nc(-c3ccc(C)cc3)cn2-c2ccc(C)cc2)cc1,0,-,-,?,-
CC1=C(C#N)C(Nc2ccc(C)cn2)(C(F)(F)F)C(=O)N1 (centres undefined),0,0,0[1.84 µM],0,0
CCOc1ccc2nc(SCC(=O)N(C)C)[nH]c2c1,0,0,10µM,0,0
Cc1ccc(NC(=S)NC(=O)c2c(-c3ccccc3Cl)noc2C)cc1,0,0,0,0,0
NC(=O)C1CCN(CC(=O)Nc2nc(-c3ccccc3)cs2)CC1,0,0,0,0,0
COc1ccc(Nc2ncnc3ccccc23)cc1,0,0,7.9µM,0,0
CNC(=O)c1cc2c(s1)CCCCCC2,0,0,0,0,0
CCOc1ccc(C2c3[nH]c4ccccc4c3C[C@H]3C(=O)N(C4CCN(Cc5ccccc5)CC4)CC(=O)N23)cc1OC (some centres undefined),0,0,0,?,0
Clc1ccc(CN2C3=NCCCN3c3ccccc32)cc1Cl,0,0,0,11.2µM,0
C#CCN(C(=O)c1cc(COc2ccc(C)c(C)c2)on1)C1CCCCC1,0,0,0,10µM,0
CCC12CN3CCN(CC(C3)/C1=N\NC(=O)Nc1ccccc1)C2,0,0,0,0,0
CN1CCN(c2ncc3c(n2)CCN(Cc2ccc(Br)s2)C3)CC1,0,-,-,3.2µM,-
SMILES,HEK293 tox,GLP-1R agonist,BRCA1 expr act,GLP1R inv ag,Mito fusion act
Cc1cc(C)cc(NC(=O)CCNS(=O)(=O)c2cc(Br)cnc2N)c1,0,0,0,7.94µM,0
CCOC(=O)C1=CCN(S(=O)(=O)c2ccccc2C)C1c1ccc(F)cc1 (centres undefined),0,0,0,0,-
O=C(O)CC(NC(=O)C12CC3CC(CC(C3)C1)C2)c1cc([N+](=O)[O-])ccc1Cl (centres undefined),0,0,0,0,3.55µM
O=C(Nc1cc(Cl)ccc1O)c1cc(-c2ccco2)on1,0,0,6.3µM,0,0
C1=CC2=NC34CCCCC3CC3=C(CCCC3)N4C2=CC1=NC1CCCCC1 (centres undefined),?,0,0,10µM,-
CCCNC(=O)c1noc2c1CCc1ccccc1-2,0,0,0,?,0
COC1CCCN(Cc2cn(C)nc2-c2ccc(Oc3ccccc3)cc2)C1 (centres undefined),0,0,0,?,0
Cn1c(=O)n(Cc2ccccc2)c(=O)c2c1nc(NCC1CCCO1)n2Cc1ccccc1 (centres undefined),?,0,0,4µM,0
